“And” between values parts separate entries of the source, which are not always exact repeats. Equal entries are not always repeated. Inconclusive results are not listed. More than one record can exist for a structure, and the calls need not agree. The source made the active and inactive calls.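 Rule for the calls, unless noted: active = compounds whose cell count with miR-34 switched on is under 0.7 times the count with it off; inactive = the rest.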
How the values were obtained:
[1] = sensitizers of A549 cells to miR-34 induction, primary screen, imaging, A549 dox-inducible miR-34, nuclei and caspase counts (AID 1347080); settings: A549 miR-34 inducible, Hoechst nuclei count, 48 h
[2] = phospholipid biosynthesis inhibitors in animal cells, primary screen, cell-based, LOPAC library, screen 4 (AID 1347384; call rule not given here); settings: phospholipid biosynthesis inhibition screen, at 10 µM
[3] = survival rescue of mitochondrial mutant cells in low glucose, primary screen, MELAS cybrids, Rieske KO mouse fibroblasts, CellTiter-Glo (AID 1508586;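 active = mean z-score across replicates of 1.96 or higher in either the MELAS or the Rieske mutant cell line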;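 note: z relative to plate mean and SD of compound and empty wells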)
[4] = target: NAD(+) hydrolase SARM1 (Homo sapiens) (UniProt Q6SZW1); test: SARM1 TIR NADase inhibitors, cell lysate, NAD-Glo luminescence (AID 1508614;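 active = compound whose remaining NAD level is above about 45 nM, limit read from the data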;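 note: higher remaining NAD means stronger inhibition of SARM1 NADase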); settings: SAM-TIR HEK293T lysate NADase, at 1 µM, stronger effect = higher value
[5] = target: Mitogen-activated protein kinase 7 (Homo sapiens) (UniProt Q13164); test: ERK5 transactivation activators in reporter cells, primary screen, cell-based, HTS (AID 1508626;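 active = luciferase signal above three times the same-plate solvent-only control wells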;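 note: luciferase driven by Gal4-ERK5 fusion binding five Gal4 sites before minimal TATA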); settings: HeLa Gal4-ERK5 transactivation, 18 h, at 5 µM, stronger effect = higher value
[6] = viability rescue of complex I mutant cybrids, primary screen, cell-based, galactose medium, ATP luminescence (AID 1645843;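 active = z-score of at least 1.8 in each of two replicates, scored against plate mean and spread of sample wells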;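 note: positive z means more ATP and so rescue of galactose-driven cybrid death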); settings: complex I mutant cybrid cells, 72 h, stronger effect = higher value
[7] = SU-DIPG-XXV glioma cell viability, MIPE5.0 library, qHTS (AID 1347068; cut-off not given, nearly all actives have IC50 up to about 30 µM)
[8] = SU-DIPG-VI glioma cell viability, MIPE4.0 library, CellTiter-Glo luminescence, qHTS (AID 1347066; cut-off not given, nearly all actives have AC50 up to about 30 µM;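 note: cells exposed to compound for 48 hours before readout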); settings: CellTiter-Glo ATP luminescence
[9] = JHH-DIPG-1 glioma cell viability, MIPE5.0 library, CellTiter-Glo luminescence, qHTS (AID 1347067; cut-off not given, nearly all actives have AC50 up to about 26 µM;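 note: cells exposed to compound for 48 hours before readout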); settings: JHH-DIPG-1 glioma viability, CellTiter-Glo ATP luminescence
[10] = stronger effect = lower value, cell number ratio, induced over uninduced
[11] = measured here: relative caspase fold change +Dox/-Dox
[12] = measured here: total cells with miR-34 induction, stronger effect = lower value
[13] = measured here: total cells without miR-34 induction
[14] = MELAS cybrid survival, CellTiter-Glo 48 h, stronger effect = higher value
[15] = Rieske KO mouse fibroblast survival, CellTiter-Glo 72 h

Sequence of Mitogen-activated protein kinase 7 (Homo sapiens) (Q13164 whole entry, looked up, the tested form may be a part): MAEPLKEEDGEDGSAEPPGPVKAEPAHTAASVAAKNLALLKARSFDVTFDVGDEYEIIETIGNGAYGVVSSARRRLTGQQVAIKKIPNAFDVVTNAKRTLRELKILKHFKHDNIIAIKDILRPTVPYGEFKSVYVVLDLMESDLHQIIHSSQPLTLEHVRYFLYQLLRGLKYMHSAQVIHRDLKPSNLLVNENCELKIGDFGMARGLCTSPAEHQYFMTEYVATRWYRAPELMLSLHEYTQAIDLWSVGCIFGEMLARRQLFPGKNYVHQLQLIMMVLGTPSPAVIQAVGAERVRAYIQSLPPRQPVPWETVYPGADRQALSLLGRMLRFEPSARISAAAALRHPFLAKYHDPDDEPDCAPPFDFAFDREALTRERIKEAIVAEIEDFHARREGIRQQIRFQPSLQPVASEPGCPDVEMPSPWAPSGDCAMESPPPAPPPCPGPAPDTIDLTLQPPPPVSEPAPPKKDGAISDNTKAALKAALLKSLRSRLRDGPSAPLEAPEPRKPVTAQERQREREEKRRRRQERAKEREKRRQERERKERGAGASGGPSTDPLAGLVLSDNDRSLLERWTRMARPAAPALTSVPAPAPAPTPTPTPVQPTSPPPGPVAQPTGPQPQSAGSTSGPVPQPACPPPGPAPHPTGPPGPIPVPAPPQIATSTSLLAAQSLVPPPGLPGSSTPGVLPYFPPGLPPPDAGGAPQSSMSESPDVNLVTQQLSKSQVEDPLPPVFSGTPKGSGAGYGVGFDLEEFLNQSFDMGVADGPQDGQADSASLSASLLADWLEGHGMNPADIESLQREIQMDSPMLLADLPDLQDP
Sequence of NAD(+) hydrolase SARM1 (Homo sapiens) (Q6SZW1 whole entry, looked up, the tested form may be a part): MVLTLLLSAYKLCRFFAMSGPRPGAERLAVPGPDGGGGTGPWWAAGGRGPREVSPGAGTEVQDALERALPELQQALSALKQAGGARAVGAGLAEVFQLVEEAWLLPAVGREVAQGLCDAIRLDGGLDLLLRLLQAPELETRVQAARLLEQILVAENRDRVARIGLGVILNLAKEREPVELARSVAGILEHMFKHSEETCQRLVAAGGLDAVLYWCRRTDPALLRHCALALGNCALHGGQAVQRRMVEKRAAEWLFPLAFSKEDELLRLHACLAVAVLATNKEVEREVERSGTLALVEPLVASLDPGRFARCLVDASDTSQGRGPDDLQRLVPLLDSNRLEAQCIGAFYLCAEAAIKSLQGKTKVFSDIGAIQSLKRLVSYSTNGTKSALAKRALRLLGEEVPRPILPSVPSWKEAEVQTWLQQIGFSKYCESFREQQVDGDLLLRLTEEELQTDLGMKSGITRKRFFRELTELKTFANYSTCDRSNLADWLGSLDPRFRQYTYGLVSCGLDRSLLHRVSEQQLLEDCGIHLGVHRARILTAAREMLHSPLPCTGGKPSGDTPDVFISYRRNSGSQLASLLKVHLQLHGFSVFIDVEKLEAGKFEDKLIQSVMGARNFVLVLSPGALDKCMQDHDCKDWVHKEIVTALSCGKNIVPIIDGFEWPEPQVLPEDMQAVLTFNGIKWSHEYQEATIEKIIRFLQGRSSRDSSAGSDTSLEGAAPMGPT

Nc1ccc(S(=O)(=O)Nc2ccnn2-c2ccccc2)cc1
fold change [1, 10]: 0.969 (inactive) and 0.9 (inactive)
fold change [1, 11]: 1.76 and 1.07
cell count [1, 12]: 10100 and 7980
cell count [1, 13]: 10500 and 8860
outcome [2]: inactive
z-score [3, 14]: -0.791 (inactive)
z-score [3, 15]: -0.133
remaining NAD [4]: 10 nM (inactive)
luciferase signal [5]: 96 AU (inactive)
z-score [6]: 0.735 (inactive)

COc1ccc(CC2c3cc(OC)c(OC)cc3CC[N+]2(C)CCC(=O)OCCCCCOC(=O)CC[N+]2(C)CCc3cc(OC)c(OC)cc3C2Cc2ccc(OC)c(OC)c2)cc1OC (configuration not stated)
outcome [7]: inactive
z-score [3, 14]: -0.594 (inactive) and -1.25 (inactive) and -0.066 (inactive)
z-score [3, 15]: -0.336 and -0.215 and -0.301
remaining NAD [4]: 10 nM (inactive)
z-score [6]: -0.89 (inactive) and 0.01 (inactive)

C[N+](C)(C)CCCCCC[N+](C)(C)C
fold change [1, 10]: 0.986 (inactive) and 1.01 (inactive) and 0.859 (inactive)
fold change [1, 11]: 0.977 and 0.809 and 0.908
cell count [1, 12]: 10300 and 10200 and 8850
cell count [1, 13]: 10500 and 10100 and 10300
outcome [2]: inactive
z-score [3, 14]: 0.935 (inactive)
z-score [3, 15]: 0.174
remaining NAD [4]: 10 nM (inactive)
luciferase signal [5]: 52 AU (inactive)
z-score [6]: 0.205 (inactive) and 0.235 (inactive)

CN(C)CCCN1c2ccccc2Sc2ccc(C(F)(F)F)cc21
fold change [1, 10]: 1.11 (inactive) and 0.899 (inactive) and 0.891 (inactive)
fold change [1, 11]: 0.594 and 1.31 and 3.14
cell count [1, 12]: 1420 and 7820 and 9630
cell count [1, 13]: 1280 and 8700 and 10800
outcome [2]: inactive
z-score [3, 14]: -0.173 (inactive)
z-score [3, 15]: 0.266
remaining NAD [4]: 10 nM (inactive)
luciferase signal [5]: 64 AU (inactive)
z-score [6]: -1.38 (inactive)

CN(C)CCCN1c2ccccc2Sc2ccccc21
fold change [1, 10]: 0.997 (inactive) and 0.896 (inactive) and 0.916 (inactive)
fold change [1, 11]: 1.96 and 1.17 and 2.21
cell count [1, 12]: 7860 and 8360 and 9720
cell count [1, 13]: 7880 and 9340 and 10600
outcome [2]: inactive
z-score [3, 14]: -0.514 (inactive)
z-score [3, 15]: -0.0726
remaining NAD [4]: 10 nM (inactive)
luciferase signal [5]: 44 AU (inactive)
z-score [6]: -0.99 (inactive)

C=CCc1ccccc1OCC(O)CNC(C)C (configuration not stated)
fold change [1, 10]: 0.963 (inactive) and 0.998 (inactive) and 0.909 (inactive)
fold change [1, 11]: 1.1 and 1.18 and 0.556
cell count [1, 12]: 10100 and 7510 and 7890
cell count [1, 13]: 10500 and 7520 and 8680
outcome [2]: inactive
z-score [3, 14]: -0.407 (inactive) and -0.689 (inactive)
z-score [3, 15]: -0.409 and 0.651
remaining NAD [4]: 10 nM (inactive)
luciferase signal [5]: 60 AU (inactive)
z-score [6]: -0.345 (inactive) and 0.39 (inactive)

CN(C)[C@@H]1C(=O)C(C(N)=O)=C(O)[C@@]2(O)C(=O)C3=C(O)c4c(O)ccc(Cl)c4[C@@H](O)[C@H]3C[C@@H]12
fold change [1, 10]: 1 (inactive) and 0.852 (inactive) and 0.887 (inactive)
fold change [1, 11]: 0.853 and 1.42 and 3.05
cell count [1, 12]: 2520 and 7990 and 10000
cell count [1, 13]: 2520 and 9380 and 11300
outcome [2]: inactive
z-score [3, 14]: 0.25 (inactive)
z-score [3, 15]: -1.49
remaining NAD [4]: 10 nM (inactive)
luciferase signal [5]: 36 AU (inactive)
z-score [6]: 2.89 (active)

NCCS
fold change [1, 10]: 1.1 (inactive) and 0.868 (inactive) and 0.893 (inactive)
fold change [1, 11]: 0.51 and 1.42 and 2.94
cell count [1, 12]: 11000 and 8060 and 11500
cell count [1, 13]: 9990 and 9290 and 12900
outcome [2]: inactive
z-score [3, 14]: -0.14 (inactive)
z-score [3, 15]: -0.336
remaining NAD [4]: 10 nM (inactive)
luciferase signal [5]: 76 AU (inactive)
z-score [6]: 0.24 (inactive)

C[C@]12C=CC(=O)C=C1CC[C@H]1[C@@H]3C[C@@H](O)[C@](O)(C(=O)CO)[C@@]3(C)C[C@H](O)[C@@]12F
fold change [1, 10]: 0.938 (inactive) and 0.869 (inactive) and 0.939 (inactive)
fold change [1, 11]: 0.943 and 0.955 and 1.2
cell count [1, 12]: 7680 and 5920 and 7610
cell count [1, 13]: 8190 and 6810 and 8100
outcome [2]: inactive
z-score [3, 14]: 0.162 (inactive) and 0.389 (inactive)
z-score [3, 15]: 0.159 and 0.935
remaining NAD [4]: 10 nM (inactive)
luciferase signal [5]: 36 AU (inactive)
z-score [6]: 2.37 (active) and 0.76 (inactive)

Cc1nc2n(c(=O)c1CCN1CCC(c3noc4cc(F)ccc34)CC1)CCCC2
outcome [8]: inactive
z-score [3, 14]: 1.35 (inactive) and -1.13 (inactive) and -0.64 (inactive)
z-score [3, 15]: 0.0817 and 0.437 and -0.833
remaining NAD [4]: 10 nM (inactive)
z-score [6]: -1.22 (inactive) and -0.71 (inactive)

O=C1Nc2ccc(Cl)cc2[C@@](C#CC2CC2)(C(F)(F)F)O1
AC50 [9]: 20.9 µM (active)
fold change [1, 10]: 0.73 (inactive) and 0.903 (inactive)
fold change [1, 11]: 1.52 and 0.886
cell count [1, 12]: 6400 and 6960
cell count [1, 13]: 8760 and 7710
z-score [3, 14]: 1.16 (inactive) and -1.54 (inactive)
z-score [3, 15]: 0.346 and 0.0528
z-score [6]: -1.77 (inactive) and -2 (inactive)

CCN(CC)CCNC(=O)c1cc(S(C)(=O)=O)ccc1OC
fold change [1, 10]: 0.998 (inactive) and 0.882 (inactive) and 0.896 (inactive)
fold change [1, 11]: 1.76 and 0.709 and 3.36
cell count [1, 12]: 9610 and 9280 and 12200
cell count [1, 13]: 9630 and 10500 and 13600
outcome [2]: inactive
z-score [3, 14]: 0.496 (inactive)
z-score [3, 15]: -0.0746
remaining NAD [4]: 10 nM (inactive)
luciferase signal [5]: 80 AU (inactive)
z-score [6]: 0.285 (inactive)

Cc1ccc(C(=O)Nc2ccc(S(=O)(=O)O)c3cc(S(=O)(=O)O)cc(S(=O)(=O)O)c23)cc1NC(=O)c1cccc(NC(=O)Nc2cccc(C(=O)Nc3cc(C(=O)Nc4ccc(S(=O)(=O)O)c5cc(S(=O)(=O)O)cc(S(=O)(=O)O)c45)ccc3C)c2)c1
outcome [9]: inactive
outcome [7]: inactive
cell count [1, 13]: 10200 and 13600 and 11000
outcome [2]: inactive
z-score [3, 14]: 0.0857 (inactive)
z-score [3, 15]: -0.401
remaining NAD [4]: 10 nM (inactive)
luciferase signal [5]: 48 AU (inactive)
z-score [6]: 4.14 (active) and 1.81 (inactive) and 0.955 (inactive)

CNS(=O)(=O)Cc1ccc2[nH]cc(CCN(C)C)c2c1
outcome [8]: inactive
z-score [3, 14]: -0.261 (inactive) and 0.654 (inactive) and -0.798 (inactive)
z-score [3, 15]: -0.042 and 0.351 and -0.245
remaining NAD [4]: 10 nM (inactive)
z-score [6]: 0.385 (inactive) and 0.365 (inactive) and 0.755 (inactive)

Cc1nnc(SCC2=C(C(=O)O)N3C(=O)[C@@H](NC(=O)Cn4cnnn4)[C@H]3SC2)s1
fold change [1, 10]: 1.03 (inactive) and 0.804 (inactive) and 0.912 (inactive)
fold change [1, 11]: 1.87 and 0.957 and 4.16
cell count [1, 12]: 10400 and 8100 and 11000
cell count [1, 13]: 10100 and 12000
outcome [2]: inactive
z-score [3, 14]: 0.651 (inactive)
z-score [3, 15]: 0.288
remaining NAD [4]: 10 nM (inactive)
luciferase signal [5]: 28 AU (inactive)
z-score [6]: -0.3 (inactive)

From PubChem BioAssay
